From PubChem BioAssay AID1347075 (National Center for Advancing Translational Sciences (NCATS), 2019) come the findings set out here.

Out of some 400,000 compounds screened, about 5,500 (1.4%) were called active. Entries that show only a call come without a potency. Another 9% or so got no clear call; they are omitted. Calls follow the shape of the dose curve; as a rule, active = well fitted cell-killing curve with a large enough effect; inconclusive = small, poorly fitted or top-dose-only effect, or effect the other way; inactive = flat fitted curve, though single readings scatter. This excerpt belongs to a sample that is enriched for actives.
Potency is read from the fitted curve at half-maximal effect.

The nature of the assay: qHTS assay for MDR1-selective chemotherapeutics: Primary screen using the parental adenocarcinoma cell KB-3-1. Also: nearly all actives have a fitted effect of over 60% in size. The following applies: KB-3-1 viability, CellTiter-Glo ATP luminescence, 72 h; series mostly up to 46.1 µM. From the text: A prime difficulty in effectively treating cancer is the development of cellular resistance to multiple structurally unrelated anticancer drugs, a phenomenon known as multidrug resistance (MDR). […] Numerous strategies to overcome P-gp-mediated MDR have been explored, including the design of drugs that evade recognition and efflux, and development of inhibitors to block efflux and restore drug accumulation. […] An alternative approach is to exploit resistance by identifying drugs that target MDR cells over the non-resistant parental cells from which they were selected. […] The development of MDR1-selective agents represents a new strategy for resolving multidrug resistance, as it remains a long-standing clinical challenge for cancer chemotherapy.
Our goal is to identify compounds that selectively kill P-gp-expressing MDR cells. We will identify MDR1-selective compounds by comparing toxicity of compounds in the screening library against parental, drug-naive (KB-3-1) adenocarcinoma cells as well as their drug-selected MDR sub-line (KB-V1). The differential toxicity of compounds against these two cell lines will be used to identify MDR1-selective compounds, whose cytotoxicity is potentiated, rather than diminished, by P-gp expression. This assay will be utilized to conduct a quantitative high-throughput screen (qHTS) in collaboration with the NIH Chemical Genomics Center to identify selective agents, and probe hits arising from the screen will be validated using secondary assays and characterized through a well-established follow-up research program. This screen was run against the entire NCGC library collection of about 400,000 compounds.
NIH Molecular Libraries Probe Production Network [MLPCN]
NIH Chemical Genomics Center [NCGC]
PI: Michael Gottesman PhD, National Cancer Institute, NIH
Briefly, 5 microL of media containing either KB-3-1 cells (columns 1-2, 4-48) are dispensed into Greiner white, treated solid-bottom 1536-well assay plates (media-only control is added to column 3). Compounds are then transferred via Kalypsys pin tool equipped with 1536-pin array (10 nL slotted pins, V&P Scientific, San Diego, CA). Following addition of compound, the plates are incubated at 37 degrees C for 72 hours. CellTiter-Glo (2.5 µL/well) is then added, and the plates are read in a ViewLux reader (Perkin-Elmer, clear luminescence filter, 1 second exposure, 1x binning) following a 10 minute incubation. All cells are dispensed in DMEM phenol-red free media containing 10% FBS.
Library plates were screened starting from the lowest and proceeding to the highest concentration. Vehicle-only plates, with DMSO being pin-transferred to columns 5-48, will be inserted uniformly at the beginning and the end of each library in order to monitor and record any shifts in the background, which can be affected by reagent dispensers or loss in enzyme activity over time. Screening data will be corrected, normalized, and concentration-effect relationships will be derived by using publicly-available NCGC, NCATS curve fitting algorithms (http://ncgc.nih.gov/pub/openhts).
(In general: Quantitative high-throughput screening tests each substance at several concentrations.)
`O=C(Nc1ccc(S(=O)(=O)N2CCc3ccccc3C2)cc1)c1ccccc1`: the Potency was 18.4 µM (active).
On to `COc1ccc(CNC(=O)c2ccc3c(O)c(S(=O)(=O)c4ccccc4)c(=O)[nH]c3c2)cc1`, for which the Potency result was “inactive”.
In the case of `Cc1ccc(C(=O)N2c3ncnn3C3(CCCCC3)[C@@H]3CCCC[C@@H]32)cc1`, the Potency entry is “inactive”.
In the case of `Cc1ccc(Cc2nc3ccccc3nc2SCC(=O)Nc2cccc(C(F)(F)F)c2)cc1` it was “inactive”; in that of `Cc1cc2ccccc2n1CCNC(=O)c1ccc(F)cc1`, “inactive”.
On to `Cc1cccc(OCCSc2nc3ccccc3n2CC(=O)N2CCCCC2)c1C`, for which the Potency result is “inactive”.
As for `Cc1ccc(NC(=O)c2cc(S(=O)(=O)NCCC3=CCCCC3)ccc2F)cc1C`, the Potency is 16.4 µM (active).
Take `CO[C@H]1O[C@@H]2O[C@@]3(C)CC[C@@H]4[C@@H](C)CC[C@@H]([C@H]1C)[C@@]24OO3`: the Potency result is “inactive”.
For the compound `COCCNc1ncnc2c1ncn2[C@H]1CN(Cc2ccc(OC)cc2)C[C@@H](CO)O1`, the Potency result is “inactive”.
As for `CCOC(=O)c1cccc(NS(=O)(=O)c2cc(-c3cnc(C)o3)ccc2OC)c1`, the Potency entry was “inactive”.
Consider `O=C(CSc1oc(-c2ccco2)nc1S(=O)(=O)c1ccc(Cl)cc1)c1ccccc1`, for which the Potency entry is “inactive”.
For the compound `CCOc1ccccc1N1CCN(C(=O)c2ccc3[nH]c(C)c(C)c3c2)CC1`, the Potency is 8.2 µM (active).
To `CCCNC(=O)C1CCC(Cn2c(=O)c3sccc3n(Cc3ccccc3F)c2=O)CC1` (stereo not given) belongs “inactive”; to `Clc1ccc(CSc2nncn3c2cc2occc23)cc1`, “inactive”.
Turning to `Cc1ccccc1C(=O)Nc1sc2c(c1C(=O)N1CCC(C)CC1)CCCC2`, the Potency result is “inactive”.
As to `CCC1CN(S(=O)(=O)c2cc(-c3cc(C)no3)ccc2C)c2cc(C)ccc2O1` (stereo not given), the Potency entry was “inactive”.
Consider `COc1nc(N=C(N)N)nc2c(C)cccc12`, for which the Potency entry was “inactive”.
As for `Cc1ccccc1OCCSc1nc2ccc(NC(=O)c3ccco3)cc2s1`, the Potency result was “inactive”.
Regarding `COc1cc(CNCCSc2nnnn2C)ccc1OCc1ccc(Cl)cc1Cl`, the Potency entry is “inactive”.
In the case of `COc1ccc(N(C)C(=O)C2CCN(S(=O)(=O)c3cc(Br)cc4c3N(C(C)=O)CC4)CC2)cc1` it was “inactive”; in that of `CC(=O)OC1=C(C(C)=O)N(Cc2ccccc2)S(=O)(=O)c2ccccc21`, “inactive”.
Regarding `COc1cccc(NC(=O)CSc2cc(=O)n(C)c3ccc(Cl)cc23)c1`, the Potency entry was “inactive”.
Regarding `CCS(=O)(=O)N1CCC(n2c(C)nc3cccnc32)CC1`, the Potency entry was “inactive”.
In the case of `CC(NC(=O)CNC(=O)Cc1cccc2ccccc12)c1ccc(S(N)(=O)=O)cc1` (stereo not given), the Potency result is “inactive”.
`NNC(=O)C1CCCn2c1nc1sc3c(c1c2=O)CCCC3` (stereo not given): the Potency result was “inactive”.
As for `CCN(CC)c1ccc(NC(=O)CN2CCN(CC(=O)Nc3ccc(Cl)cc3)CC2)cc1`, the Potency result is “inactive”.
For `COc1ccc(NC(=O)CCN2CCN(CCO)CC2)cc1`, the Potency result is “inactive”.
Take `CCOc1ccc(CNC(=O)c2cc(-c3ccc(Cl)s3)nc3ccccc23)cc1`: the Potency result was “inactive”.
With `Cc1ccc(S(=O)(=O)c2c(Nc3cccc(Cl)c3)sc(C(=O)c3ccc4c(c3)OCO4)c2N)cc1`, the Potency is 14.6 µM (active).
With `Cc1ccc(CCC(=O)Nc2ncc(Cc3cc(Cl)ccc3Cl)s2)o1`, the Potency is 1.16 µM (active).
In the case of `COc1ccccc1-c1noc(-c2ccc(NCc3ccccc3)c([N+](=O)[O-])c2)n1` it was “inactive”.
In the case of `COc1ccc(S(=O)(=O)Nc2ccc3oc(C)c(C(C)=O)c3c2)cc1`, the Potency is 3.26 µM (active).
To `Nc1ccccc1N` belongs “inactive”.
To `O=C(Cc1ccc([N+](=O)[O-])cc1)NCCc1ccc2c(c1)OCO2` belongs “inactive”; to `CCCc1ccc(OCCNC(=O)c2ccccc2Br)cc1`, “inactive”.
`Clc1ccc2nc(-c3ccccc3)nc(C(Cl)Cl)c2c1`: the Potency is 3.26 µM (active).
To `CCOC(=O)c1ccc(NC(=O)Cn2cc(S(=O)(=O)Cc3ccccc3F)c3ccccc32)cc1` belongs “inactive”; to `Oc1ccccc1-c1nc(/C=C/c2ccc(F)cc2)no1`, “inactive”.
Take `CCCCCn1c(CCCNC(=O)c2ccccc2OC)nc2ccccc21`: the Potency entry is “inactive”.
In the case of `CCCOc1cccc(C(=O)Nc2cccc(NC(=O)c3ccc(C(C)(C)C)cc3)c2)c1` it was “inactive”; in that of `N#Cc1nc(/C=C/c2ccc(F)cc2)oc1NCc1ccc(F)cc1`, “inactive”.
As for `CC1(C)Cc2ccccc2-c2c[nH]c(=O)n21`, the Potency result is “inactive”.
For `O=C(CC(O)(C(F)(F)F)C(F)(F)F)Nc1ccc(Cl)c(Cl)c1`, the Potency is 5.17 µM (active).
Turning to `O=c1c2ccccc2n(Cc2cccc(Cl)c2)c(=O)n1Cc1ccccc1`, the Potency entry was “inactive”.
As to `CCOC(=O)CSC1=C(C#N)C(c2sccc2C)CC(=O)N1` (stereo not given), the Potency is 5.01 µM (active).
For `COc1ccc(CNC(=O)C2=Cc3cccc(OC)c3OC2)cc1OC`, the Potency result was “inactive”.
`CCn1c(/C=C/Nc2ccccc2)[n+](CC)c2ccc(C(=O)OCC(F)(F)F)cc21`: the Potency was 18.4 µM (active).
For the compound `COc1cc2[nH]c(=O)n(Cc3ccc(C(=O)NCc4ccc(C)cc4)cc3)c(=O)c2cc1OC`, the Potency entry was “inactive”.
In the case of `CCCOc1ccc(NC(=O)CC2C(=O)N(C)C(=S)N2Cc2ccc3c(c2)OCO3)cc1` (stereo not given) it was 18.4 µM (active); in that of `Cc1ccc2nc(COc3cccc(NC(=O)c4ccccc4Cl)c3)cc(=O)n2c1`, “inactive”.
